PubChem BioAssay (NCI)
Several values for one entry are separate records, joined by “and”; a condition that tells them apart may be missing. Identical values can stand only once. The panel holds about 83,000 compounds, 20% with a hit somewhere; the sample as a whole holds those more often.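 A percent growth of 40 corresponds to 60% growth inhibition; 0 means no net growth; -100 means all cells died. Active threshold: below 10.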 Values without a mark were called inactive. Activity calls are given as the source filed them.

Tests used:
Experiment in all cases: NCI-60 one-dose screen, 48 h (100 = growth as untreated, 0 = no growth, -100 = all killed)
NCI/ADR-RES ovarian = details: 10 µM
T-47D breast = details: 10 µM
MDA-MB-435 melanoma = details: 10 µM
SW-620 colon = details: 10 µM
MCF7 breast = details: 10 µM unless noted
HCT-116 colon = details: 10 µM
HCC-2998 colon = details: 10 µM
KM12 colon = details: 10 µM
BT-549 breast = details: 10 µM

N#CCc1ccccc1
growth (NCI/ADR-RES ovarian): 103%
growth (T-47D breast): 103%
growth (MDA-MB-435 melanoma): 110%
growth (SW-620 colon): 100%
growth (MCF7 breast): 97.7%
growth (HCT-116 colon): 102%
growth (HCC-2998 colon): 106%
growth (KM12 colon): 111%

CC(=O)Nc1c2sscc-2n(C)c1=O
growth (NCI/ADR-RES ovarian): -94.8% (active)
growth (T-47D breast): -87.4% (active)
growth (MDA-MB-435 melanoma): -93.7% (active)
growth (SW-620 colon): -99% (active)
growth (MCF7 breast): -60.9% (active)
growth (HCT-116 colon): -100% (active)
growth (HCC-2998 colon): -100% (active)
growth (KM12 colon): -100% (active)

[Cl][Hg][c]1ccc(Cl)s1
growth (NCI/ADR-RES ovarian): 57.1%
growth (T-47D breast): -68.5% (active)
growth (BT-549 breast): 14.2%
growth (MDA-MB-435 melanoma): 4.96% (active)
growth (SW-620 colon): -26.9% (active)
growth (HCT-116 colon): 15.8%
growth (HCC-2998 colon): 111%
growth (KM12 colon): 91.1%

O=C(CCl)Nc1ccc(Cl)cc1
growth (NCI/ADR-RES ovarian): 68.3%
growth (T-47D breast): 56%
growth (MDA-MB-435 melanoma): 48.5%
growth (SW-620 colon): 39.7%
growth (MCF7 breast): 16.9%
growth (HCT-116 colon): 18.9%
growth (HCC-2998 colon): 98.3%
growth (KM12 colon): 67.8%

O=[P+](O)c1ccccc1
growth (NCI/ADR-RES ovarian): 106%
growth (T-47D breast): 99.9%
growth (MDA-MB-435 melanoma): 118%
growth (SW-620 colon): 106%
growth (MCF7 breast): 95.9%
growth (HCT-116 colon): 100%
growth (KM12 colon): 107%

CC1CCC2(OC1)OC1C(O)C3C4CCC5CC(OC6OC(CO)C(OC7OC(CO)C(O)C(OC8OCC(O)C(O)C8O)C7OC7OC(CO)C(O)C(OC8OC(CO)C(O)C(O)C8O)C7O)C(O)C6O)C(O)CC5(C)C4CCC3(C)C1C2C (centres undefined)
growth (NCI/ADR-RES ovarian): -59.4% (active)
growth (T-47D breast): 50.1%
growth (MDA-MB-435 melanoma): 47.5%
growth (SW-620 colon): 51.2%
growth (HCT-116 colon): -72% (active)
growth (KM12 colon): 34.2%

CC[C@@H](C)[C@@H]1NC(=O)C(NC(=O)C(CC(C)C)N(C)C(=O)C2CCCN2C(=O)C(C)O)C(C)OC(=O)C(Cc2ccc(OC)cc2)N(C)C(=O)C2CCCN2C(=O)C(CC(C)C)NC(=O)C(C)C(=O)C(C(C)C)OC(=O)C[C@H]1O (some centres undefined)
growth (NCI/ADR-RES ovarian): -43.2% (active)
growth (T-47D breast): -32.5% (active)
growth (MDA-MB-435 melanoma): -91.8% (active)
growth (SW-620 colon): -45.5% (active)
growth (MCF7 breast): -27.7% (active)
growth (HCT-116 colon): -28.8% (active)
growth (KM12 colon): -49.8% (active)

[Cl][Sn]([c]1ccccc1)([c]1ccccc1)[c]1ccccc1
growth (NCI/ADR-RES ovarian): -37.7% (active)
growth (BT-549 breast): -83.1% (active)
growth (MDA-MB-435 melanoma): -83.9% (active)
growth (SW-620 colon): -56.2% (active)
growth (MCF7 breast): -81.1% (active)
growth (HCT-116 colon): -97.3% (active)
growth (HCC-2998 colon): -83.9% (active)
growth (KM12 colon): -71.3% (active)

C#CC1(O)CCC(C(C)(C)C)CC1 (centres undefined)
growth (NCI/ADR-RES ovarian): 106%
growth (T-47D breast): 111%
growth (MDA-MB-435 melanoma): 89.8%
growth (SW-620 colon): 106%
growth (HCT-116 colon): 108%
growth (KM12 colon): 100%

C=NCC#N
growth (NCI/ADR-RES ovarian): 102% and 107%
growth (T-47D breast): 98.8% and 93.6%
growth (MDA-MB-435 melanoma): 100% and 113%
growth (SW-620 colon): 100% and 115%
growth (HCT-116 colon): 98.2% and 107%
growth (HCC-2998 colon): 100% and 125%
growth (KM12 colon): 99.4% and 109%

COC12c3c(C)cc(O)c4c(=O)occ(c34)C(=O)C1C13COC(=O)c4c(O)cc(C)c(c41)C(=O)C2C3OC(C)=O (centres undefined)
growth (NCI/ADR-RES ovarian): 97.1%
growth (T-47D breast): 94%
growth (MDA-MB-435 melanoma): 173%
growth (SW-620 colon): 99.7%
growth (HCT-116 colon): 99.1%
growth (HCC-2998 colon): 97.3%
growth (KM12 colon): 103%

Oc1c(I)cc(I)cc1I
growth (T-47D breast): 103%
growth (MDA-MB-435 melanoma): 113%
growth (SW-620 colon): 107%
growth (KM12 colon): 110%

O=C1CCC(=O)N1SC(Cl)(Cl)Cl
growth (NCI/ADR-RES ovarian): 110%
growth (T-47D breast): 118%
growth (MDA-MB-435 melanoma): 102%
growth (SW-620 colon): 100%
growth (HCT-116 colon): 106%
growth (HCC-2998 colon): 103%
growth (KM12 colon): 105%

O=C(O)c1cc(Cc2ccc(O)c(C(=O)O)c2)ccc1O (tested in a mixture with another compound)
growth (NCI/ADR-RES ovarian): 75.7%
growth (T-47D breast): 53.1%
growth (MDA-MB-435 melanoma): 72.7%
growth (SW-620 colon): 64.6%
growth (HCT-116 colon): 45.1%
growth (HCC-2998 colon): 53.9%
growth (KM12 colon): 65.9%

CC(Cc1ccc2c(c1)OCO2)NN (centres undefined)
growth (NCI/ADR-RES ovarian): 98.5%
growth (T-47D breast): 77.5%
growth (SW-620 colon): 98.7%
growth (HCT-116 colon): 85.4%
growth (HCC-2998 colon): 101%
growth (KM12 colon): 103%

COc1ccc(/C=C(\C)[N+](=O)[O-])cc1OC
growth (NCI/ADR-RES ovarian): 90.5%
growth (T-47D breast): -21.6% (active)
growth (MDA-MB-435 melanoma): -59.1% (active)
growth (SW-620 colon): -42.4% (active)
growth (HCT-116 colon): -28.9% (active)
growth (HCC-2998 colon): 94.3%
growth (KM12 colon): 54.6%

CCCCCCCC[N+]12CN3CN(CN(C3)C1)C2
growth (NCI/ADR-RES ovarian): 98.9%
growth (MDA-MB-435 melanoma): 95%
growth (SW-620 colon): 89.7%
growth (MCF7 breast): 91.4%
growth (HCT-116 colon): 93.6%
growth (HCC-2998 colon): 98.3%
growth (KM12 colon): 98.4%

COc1cc2c(cc1OC)C13CCN4CC5=CCOC6CC(=O)N2C1C6C5CC43 (centres undefined)
growth (NCI/ADR-RES ovarian): 116% and 66.9%
growth (T-47D breast): 96.9% and 109%
growth (MDA-MB-435 melanoma): 112% and 110%
growth (SW-620 colon): 115% and 106%
growth (HCT-116 colon): 99.4% and 102%
growth (HCC-2998 colon): -56.9% (active)
growth (KM12 colon): 101% and 100%

COc1cc([C@@H]2c3cc4c(c(O)c3C[C@H]3COC(=O)[C@@H]32)OCO4)cc(OC)c1OC
growth (NCI/ADR-RES ovarian): -28.9% (active)
growth (T-47D breast): 60.8%
growth (MDA-MB-435 melanoma): -19.6% (active)
growth (SW-620 colon): 15.9%
growth (HCT-116 colon): -38.4% (active)
growth (HCC-2998 colon): -54.8% (active)
growth (KM12 colon): 0.358% (active)

NC(=O)c1cc([N+](=O)[O-])c(Cl)c([N+](=O)[O-])c1Cl
growth (NCI/ADR-RES ovarian): 20.4%
growth (T-47D breast): -36.7% (active)
growth (MDA-MB-435 melanoma): 11.1%
growth (SW-620 colon): -79.9% (active)
growth (HCT-116 colon): -39.2% (active)
growth (HCC-2998 colon): 39.2%
growth (KM12 colon): 19.1%

COc1cc(/C=C/[N+](=O)[O-])cc(Br)c1OC
growth (NCI/ADR-RES ovarian): 60.2%
growth (T-47D breast): 16.3%
growth (MDA-MB-435 melanoma): 11%
growth (MCF7 breast): 8.38% (active)
growth (HCT-116 colon): -91.7% (active)
growth (HCC-2998 colon): -90.9% (active)
growth (KM12 colon): 15.2%

COC(=O)C1C(O)C(C)C(O)C(C)/C=C\C=C(C)C(=O)Nc2c(C)c(OC(C)=O)c3c(c2O)C(=O)C(C)=C2OCOC(=C23)C(C)=CC(C)(O)C(O)C(C)C1O (centres undefined)
growth (NCI/ADR-RES ovarian): 105%
growth (T-47D breast): 100%
growth (MDA-MB-435 melanoma): 100%
growth (SW-620 colon): 94.2%
growth (HCT-116 colon): 99.9%
growth (HCC-2998 colon): 91.6%
growth (KM12 colon): 102%

CCOP(=O)(OCC)/C(C#N)=C/c1ccc(Br)cc1
growth (NCI/ADR-RES ovarian): 107%
growth (T-47D breast): 90.8%
growth (MDA-MB-435 melanoma): 104%
growth (SW-620 colon): 105%
growth (MCF7 breast): 92%
growth (HCT-116 colon): 101%
growth (HCC-2998 colon): 102%
growth (KM12 colon): 109%

CC(C)c1cc([N+](=O)[O-])cc([N+](=O)[O-])c1O
growth (NCI/ADR-RES ovarian): 97.3%
growth (T-47D breast): 97.3%
growth (MDA-MB-435 melanoma): 108%
growth (SW-620 colon): 100%
growth (HCT-116 colon): 103%
growth (HCC-2998 colon): 87.4%
growth (KM12 colon): 88.1%

CC/C(=C/c1ccc(OC)cc1)[N+](=O)[O-]
growth (NCI/ADR-RES ovarian): 30.3%
growth (T-47D breast): -43.7% (active)
growth (MDA-MB-435 melanoma): 15.1%
growth (SW-620 colon): -76.8% (active)
growth (HCT-116 colon): -81.3% (active)
growth (HCC-2998 colon): 85.1%
growth (KM12 colon): 33.8%

O=[N+]([O-])/C=C\c1ccc2c(c1)OCO2
growth (NCI/ADR-RES ovarian): 98.5%
growth (T-47D breast): 75.3%
growth (MDA-MB-435 melanoma): -14.8% (active)
growth (SW-620 colon): 43.2%
growth (HCT-116 colon): -20% (active)
growth (HCC-2998 colon): 52.6%
growth (KM12 colon): 38.3%

Oc1c(Cl)cc(Cl)c2ccccc12.[Cu+2]
growth (NCI/ADR-RES ovarian): 91.9%
growth (T-47D breast): 82.9%
growth (MDA-MB-435 melanoma): -83.4% (active)
growth (SW-620 colon): 88.3%
growth (HCT-116 colon): 71.8%
growth (HCC-2998 colon): 86%
growth (KM12 colon): 98.9%

O=[N+]([O-])/C=C/c1ccc(Cl)cc1[N+](=O)[O-]
growth (NCI/ADR-RES ovarian): 32.1%
growth (T-47D breast): -6.41% (active)
growth (MDA-MB-435 melanoma): 76.8%
growth (SW-620 colon): -90.2% (active)
growth (HCT-116 colon): -100% (active)
growth (HCC-2998 colon): 105%
growth (KM12 colon): 29.1%

COc1ccc2c(ccc3oc([N+](=O)[O-])cc32)c1
growth (NCI/ADR-RES ovarian): 2.89% (active)
growth (T-47D breast): 15.3%
growth (MDA-MB-435 melanoma): -77% (active)
growth (SW-620 colon): 7.19% (active)
growth (MCF7 breast): 6.64% (active)
growth (HCT-116 colon): 4.98% (active)
growth (HCC-2998 colon): -59.3% (active)
growth (KM12 colon): -5.99% (active)

O=C1C=Cc2ccccc2C1=O
growth (NCI/ADR-RES ovarian): 93.8%
growth (T-47D breast): 97.2%
growth (MDA-MB-435 melanoma): 5.35% (active)
growth (SW-620 colon): 50.5%
growth (HCT-116 colon): 87.7%
growth (HCC-2998 colon): 112%
growth (KM12 colon): 110%

C[C@H]1CC[C@@]2(NC1)O[C@H]1C[C@H]3[C@@H]4CC[C@H]5C[C@@H](O)CC[C@]5(C)[C@H]4CC[C@]3(C)[C@H]1[C@@H]2C
growth (MCF7 breast): 29.5% [100 µM] and 25.5% [100 µM]

CS(=N)(=O)CCC(N)C(=O)O (centres undefined)
growth (NCI/ADR-RES ovarian): 100%
growth (T-47D breast): 111%
growth (MDA-MB-435 melanoma): 99.8%
growth (SW-620 colon): 103%
growth (HCT-116 colon): 97.1%
growth (HCC-2998 colon): 92.7%
growth (KM12 colon): 115%
